Among all 1,100 compounds or so, about 210 (19%) were called active. How the calls were made is not given here. A selection follows. Measured potencies and affinities stand elsewhere.
Assay: cell viability loss from selected hits – cytotoxicity control for SV40 T antigen inhibitor project, dose response (AID 2102);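 further: cells exposed to compounds for 72 hours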
Details: Host cell viability cytotoxicity counter-screen; series mostly up to 50 µM
For `O=C(Nc1ccc(O)cc1)c1ccc2c(c1)C(=O)N(N1C(=O)c3ccccc3C1=O)C2=O`, the outcome was “inactive”. In the case of `CC(C)c1ccc(C2CC(=O)N3CN(C)CSC3=C2C#N)cc1` (configuration not stated), the outcome is reported as “inactive”. With `O=C(CCCCl)NC1=NN(c2ccccc2)C(=O)C1` the outcome was “inactive”. With `CCOc1cc(/C=C2/N=C(C)C(C(=O)OC)=C2O)ccc1O` the outcome was “inactive”. For `NC1=NC(=O)/C(=C\c2ccco2)S1`, the outcome was “inactive”. With `C=CCOc1ccccc1CNc1ccc2[nH]c(=O)[nH]c2c1` the outcome was “inactive”. In the case of `O=c1[nH]c2ccc(NCc3ccc(F)cc3)cc2[nH]1`, the outcome is reported as “inactive”. With `COc1cc(/C=N/NC(=O)c2ccccc2O)ccc1OC(=O)CC1SC(=O)NC1=O` (configuration not stated) the outcome was “inactive”. For `COc1cc(/C=N\Nc2nc(-c3cccs3)c(NC(C)=O)s2)ccc1O`, the outcome was “inactive”. For `CCOc1cc(/C=N/Nc2nc(-c3cccs3)c(NC(C)=O)s2)ccc1O`, the outcome was “inactive”. For `CCN(CC)c1ccc(NC(=O)COC(=O)COc2ccccc2[N+](=O)[O-])cc1`, the outcome was “inactive”. In the case of `CCOC(=O)C[n+]1c(C)sc2ccc(OC)cc21`, the outcome is reported as “inactive”. For `CC(Nc1ccc(N2CCOCC2)cc1)C(=O)N1c2ccccc2CC1C` (configuration not stated), the outcome was “inactive”. For `COc1cc(/C=N/NC(=O)c2cccs2)ccc1O`, the outcome was “inactive”. With `CCOC(=O)c1cc(-c2ccc(N)cc2)sc1N` the outcome was “inactive”. With `CCN(CC)c1ccc(/C=N/O)cc1` the outcome was “inactive”. With `Oc1ccc(/C=N/N2CCN(c3ccccn3)CC2)cc1` the outcome was “inactive”. For `COc1cc(/C=N/NC(=O)C2COc3ccccc3O2)ccc1O` (configuration not stated), the outcome was “inactive”. In the case of `COc1cc(/C(C)=N/NC(=O)CSc2nc3ccccc3[nH]2)ccc1O`, the outcome is reported as “inactive”. For `O=C(CC1SC(=O)N(c2ccccc2)C1=O)Nc1cccc2ccccc12` (configuration not stated), the outcome was “inactive”. With `Cc1csc(N/N=C/c2ccc(O)c([N+](=O)[O-])c2)n1` the outcome was “inactive”. With `CCN(CC)c1ccc(NC(=O)c2cccc(F)c2)c(C)c1` the outcome was “inactive”. For `CCN(CC)c1ccc(NC(=O)c2cccnc2)c(C)c1`, the outcome was “inactive”. For `Oc1ccc(C=Nc2ccc(N3CCOCC3)cc2)c(O)c1`, the outcome was “inactive”. In the case of `COc1cc(SC#N)ccc1N=Cc1c(C)[nH]n(-c2ccc(C)cc2C)c1=O`, the outcome is reported as “inactive”. In the case of `O=C1c2ccccc2NC2(CCCCC2)N1c1ccc(O)cc1`, the outcome is reported as “inactive”. In the case of `CCN(CC)c1ccc(NC(=O)CSc2nnc3nc(C)cc(C)n23)cc1`, the outcome is reported as “inactive”. With `COC(=O)C1=C(O)/C(=C/c2cccc(OC)c2O)N=C1C` the outcome was “inactive”. With `CC(=O)Nc1ccc(N2CCCCC2)cc1` the outcome was “inactive”. With `CN(C)c1ccc(NC(=O)CN2CCN(c3ccc(F)cc3)CC2)cc1` the outcome was “inactive”. For `COc1cc(/C=N/NC(=O)CNc2n[nH]c(=O)[nH]c2=O)ccc1O`, the outcome was “inactive”. For `COc1ccc(OC)c(CCNC(=O)Cn2sc3nc(C)cc(C)c3c2=O)c1`, the outcome was “inactive”. With `CCN(CC)S(=O)(=O)c1ccc(C(=O)Oc2coc(CSc3nc(C)cc(C)n3)cc2=O)cc1` the outcome was “inactive”. With `FC(F)(F)C1CCCN(c2nsc3ccccc23)C1` (configuration not stated) the outcome was “inactive”. With `Nc1ncc(N=Nc2cc(C(=O)O)ccc2Cl)s1` the outcome was “inactive”. With `CCn1c(SCC(=O)c2ccc(O)c(O)c2)nnc1-c1ccccc1OC` the outcome was “inactive”. In the case of `COc1cc(/C=N/NC(=O)c2nnn(-c3nonc3N)c2-c2cccs2)ccc1O`, the outcome is reported as “inactive”.

From PubChem BioAssay AID2102 (Southern Research Specialized Biocontainment Screening …, 2009)
